What all share (test): DAPPL (digital affinity profiling via proximity ligation, sequencing); 10 mM Tris-HCl pH 7.5, 50 mM NaCl, 1 mM DTT, 4% glycerol, room temperature, 30 min; GST-TFs on glutathione beads, 16-mer random dsDNA library, 0.1% formaldehyde crosslink after washing; high values mean tight binding
Common to all, as to settings: protein: recombinant; tags: N-terminal GST; dsDNA, one strand shown

For one test, the target named is T1, FLI1 (Homo sapiens, UniProt Q01543 1-452).
T1 sequence: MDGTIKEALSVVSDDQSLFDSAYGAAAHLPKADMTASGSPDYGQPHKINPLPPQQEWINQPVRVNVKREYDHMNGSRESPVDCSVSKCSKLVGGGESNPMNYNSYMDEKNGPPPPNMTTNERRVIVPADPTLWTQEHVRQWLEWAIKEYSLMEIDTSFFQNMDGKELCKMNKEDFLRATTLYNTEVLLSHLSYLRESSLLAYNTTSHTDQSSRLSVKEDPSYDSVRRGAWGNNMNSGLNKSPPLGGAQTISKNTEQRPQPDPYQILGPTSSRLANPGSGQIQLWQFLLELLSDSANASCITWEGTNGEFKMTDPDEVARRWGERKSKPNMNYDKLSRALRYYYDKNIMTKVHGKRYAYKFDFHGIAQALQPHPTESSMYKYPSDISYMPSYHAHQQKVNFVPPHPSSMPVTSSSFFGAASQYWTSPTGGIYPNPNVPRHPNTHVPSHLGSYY
An outline of the steps: (§1)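 Each value of binding signal is a hexamer's read frequency for a factor divided by the same hexamer's frequency in the tag-only sample. Barcoded, bead-captured GST fusions of human transcription factors made in yeast were pooled with that sample and incubated with 200 nmole of a random double-stranded 16-mer DNA library in Tris/NaCl/DTT/glycerol buffer at room temperature for 30 min. Washing, 0.1% formaldehyde crosslinking, proximity ligation, PCR and Illumina NextSeq500 sequencing followed.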

The target in a further test is T2, ELK1 (Homo sapiens, UniProt P19419 1-428).
T2 sequence: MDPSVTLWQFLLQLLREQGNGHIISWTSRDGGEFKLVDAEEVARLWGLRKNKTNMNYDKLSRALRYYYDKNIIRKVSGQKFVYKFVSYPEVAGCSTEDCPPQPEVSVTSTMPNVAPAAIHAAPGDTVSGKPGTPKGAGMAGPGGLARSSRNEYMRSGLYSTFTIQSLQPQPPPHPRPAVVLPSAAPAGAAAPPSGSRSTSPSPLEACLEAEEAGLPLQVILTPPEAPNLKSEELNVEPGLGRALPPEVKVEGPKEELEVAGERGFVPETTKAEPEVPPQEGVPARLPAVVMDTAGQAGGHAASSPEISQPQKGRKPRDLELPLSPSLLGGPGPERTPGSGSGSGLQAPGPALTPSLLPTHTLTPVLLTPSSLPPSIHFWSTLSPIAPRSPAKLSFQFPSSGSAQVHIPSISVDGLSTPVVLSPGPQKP
The essentials:
as §1

In the next test the target is T3, GABPA (Homo sapiens, UniProt Q06546 1-454).
T3 sequence: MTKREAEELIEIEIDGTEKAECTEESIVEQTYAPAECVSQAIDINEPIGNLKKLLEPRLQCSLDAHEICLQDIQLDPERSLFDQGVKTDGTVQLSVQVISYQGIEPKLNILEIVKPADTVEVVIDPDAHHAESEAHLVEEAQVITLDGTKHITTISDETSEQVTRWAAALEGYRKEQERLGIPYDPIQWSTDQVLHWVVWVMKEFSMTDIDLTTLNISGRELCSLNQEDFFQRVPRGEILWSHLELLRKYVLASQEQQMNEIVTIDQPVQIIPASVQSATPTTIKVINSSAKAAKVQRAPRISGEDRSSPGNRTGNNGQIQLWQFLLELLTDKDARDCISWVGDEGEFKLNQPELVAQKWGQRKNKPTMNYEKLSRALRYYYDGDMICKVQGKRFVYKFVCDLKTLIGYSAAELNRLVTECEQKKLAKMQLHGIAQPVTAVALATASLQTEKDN
The essentials: as §1

The next test concerns the target T4, ERG (Homo sapiens, UniProt P11308 1-479).
T4 sequence: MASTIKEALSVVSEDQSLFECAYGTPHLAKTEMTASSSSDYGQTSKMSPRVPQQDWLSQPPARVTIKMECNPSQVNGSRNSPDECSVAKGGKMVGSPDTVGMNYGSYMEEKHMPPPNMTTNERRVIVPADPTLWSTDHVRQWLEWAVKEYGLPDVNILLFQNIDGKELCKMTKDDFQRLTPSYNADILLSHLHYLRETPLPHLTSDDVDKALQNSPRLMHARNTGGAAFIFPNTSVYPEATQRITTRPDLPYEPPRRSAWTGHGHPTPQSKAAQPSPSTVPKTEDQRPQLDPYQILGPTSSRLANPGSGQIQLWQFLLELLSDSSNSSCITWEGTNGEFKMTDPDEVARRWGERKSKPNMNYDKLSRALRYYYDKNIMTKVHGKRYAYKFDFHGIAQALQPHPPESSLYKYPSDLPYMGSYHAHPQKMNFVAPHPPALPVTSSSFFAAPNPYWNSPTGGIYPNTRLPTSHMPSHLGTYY
An outline of the steps:
as §1

The target in the next test is ELF1 (Homo sapiens, UniProt P32519 1-619). An outline of the steps: as §1
The target of the next test is T5, EHF (Homo sapiens, UniProt Q9NZC4 1-300).
T5 sequence: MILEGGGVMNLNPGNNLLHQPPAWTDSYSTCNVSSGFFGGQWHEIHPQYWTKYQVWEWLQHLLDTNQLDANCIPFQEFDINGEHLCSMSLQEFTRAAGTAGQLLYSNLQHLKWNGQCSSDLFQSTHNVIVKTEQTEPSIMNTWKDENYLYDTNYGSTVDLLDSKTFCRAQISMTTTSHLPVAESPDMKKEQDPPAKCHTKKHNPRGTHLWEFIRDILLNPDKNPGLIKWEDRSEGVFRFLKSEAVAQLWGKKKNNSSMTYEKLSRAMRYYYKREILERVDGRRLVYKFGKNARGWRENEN
An outline of the steps: as §1

The next test deals with SPI1 (Homo sapiens, UniProt P17947 1-270). An outline of the steps: as §1
The target of a further test is SPIB (Homo sapiens, UniProt Q01892 1-262). An outline of the steps:
as §1

The next test concerns the target T6, ELK3 (Homo sapiens, UniProt P41970 1-407).
T6 sequence: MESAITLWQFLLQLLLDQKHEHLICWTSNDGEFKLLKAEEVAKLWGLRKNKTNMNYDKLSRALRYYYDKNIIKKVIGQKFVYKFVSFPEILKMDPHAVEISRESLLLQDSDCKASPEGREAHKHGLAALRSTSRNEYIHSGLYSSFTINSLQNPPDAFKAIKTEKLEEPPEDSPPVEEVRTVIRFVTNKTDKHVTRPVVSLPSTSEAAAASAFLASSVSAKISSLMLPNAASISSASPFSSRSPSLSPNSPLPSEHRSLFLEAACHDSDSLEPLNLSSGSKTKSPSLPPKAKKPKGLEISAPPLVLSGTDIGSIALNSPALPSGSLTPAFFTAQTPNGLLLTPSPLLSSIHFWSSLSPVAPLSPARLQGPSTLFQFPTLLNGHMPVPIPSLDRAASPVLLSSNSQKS
An outline of the steps:
as §1

Sequence of SPIB (Q01892 whole entry): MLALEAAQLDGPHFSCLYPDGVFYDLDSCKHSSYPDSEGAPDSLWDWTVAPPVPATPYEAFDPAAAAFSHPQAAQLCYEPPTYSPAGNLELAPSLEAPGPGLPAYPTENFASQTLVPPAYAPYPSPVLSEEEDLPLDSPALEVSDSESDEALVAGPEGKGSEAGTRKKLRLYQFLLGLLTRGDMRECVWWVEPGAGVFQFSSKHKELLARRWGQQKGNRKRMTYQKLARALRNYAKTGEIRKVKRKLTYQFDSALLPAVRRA
Sequence of ELF1 (P32519 whole entry): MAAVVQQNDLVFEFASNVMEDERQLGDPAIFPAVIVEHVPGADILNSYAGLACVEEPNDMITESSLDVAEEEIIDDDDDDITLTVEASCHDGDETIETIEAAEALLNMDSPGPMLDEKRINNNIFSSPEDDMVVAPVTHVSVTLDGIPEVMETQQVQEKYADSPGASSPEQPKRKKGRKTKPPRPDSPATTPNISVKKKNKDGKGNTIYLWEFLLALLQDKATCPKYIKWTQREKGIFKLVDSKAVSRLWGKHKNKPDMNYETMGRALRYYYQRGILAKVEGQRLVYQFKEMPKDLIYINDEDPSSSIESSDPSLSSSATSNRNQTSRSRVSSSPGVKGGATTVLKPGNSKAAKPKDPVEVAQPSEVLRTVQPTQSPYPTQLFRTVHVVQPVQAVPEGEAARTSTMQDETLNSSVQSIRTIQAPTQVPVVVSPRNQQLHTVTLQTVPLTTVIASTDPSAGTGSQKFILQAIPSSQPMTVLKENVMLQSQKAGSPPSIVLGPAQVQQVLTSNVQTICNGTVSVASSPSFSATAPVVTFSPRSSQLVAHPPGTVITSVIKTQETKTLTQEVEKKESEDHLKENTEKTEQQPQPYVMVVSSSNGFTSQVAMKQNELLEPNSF

Regarding CCTTTC, the binding signal with FLI1 was 1.76 fold enrichment (6-mer frequency, TF over GST control); with ELK1, 1.57 fold enrichment (6-mer frequency, TF over GST control); in the test with GABPA it was 1.61 fold enrichment (6-mer frequency, TF over GST control); in the test with ERG, 1.62 fold enrichment (6-mer frequency, TF over GST control); in the test with ELF1, 1.57 fold enrichment (6-mer frequency, TF over GST control); with EHF it was 1.57 fold enrichment (6-mer frequency, TF over GST control). Further, the binding signal in the test with SPI1 is 1.64 fold enrichment (6-mer frequency, TF over GST control); in the test with SPIB it was 1.7 fold enrichment (6-mer frequency, TF over GST control); with ELK3, 1.64 fold enrichment (6-mer frequency, TF over GST control).

On to CCGTTT, for which the binding signal with FLI1 is 1.47 fold enrichment (6-mer frequency, TF over GST control); in the test with ELK1 it was 1.36 fold enrichment (6-mer frequency, TF over GST control); with GABPA, 1.33 fold enrichment (6-mer frequency, TF over GST control); in the test with ERG, 1.57 fold enrichment (6-mer frequency, TF over GST control); with ELF1, 1.29 fold enrichment (6-mer frequency, TF over GST control); in the test with EHF it was 1.33 fold enrichment (6-mer frequency, TF over GST control). The binding signal with SPI1 is 1.56 fold enrichment (6-mer frequency, TF over GST control); with SPIB, 1.39 fold enrichment (6-mer frequency, TF over GST control); with ELK3, 1.35 fold enrichment (6-mer frequency, TF over GST control).

On to CTGATA, for which the binding signal is 1.15 fold enrichment (6-mer frequency, TF over GST control) with FLI1; 1.17 fold enrichment (6-mer frequency, TF over GST control) with ELK1; 1.27 fold enrichment (6-mer frequency, TF over GST control) with GABPA; 1.1 fold enrichment (6-mer frequency, TF over GST control) with ERG; 1.21 fold enrichment (6-mer frequency, TF over GST control) in the test with ELF1; 1.26 fold enrichment (6-mer frequency, TF over GST control) in the test with EHF. The binding signal in the test with SPI1 is 1.28 fold enrichment (6-mer frequency, TF over GST control); with SPIB, 1.32 fold enrichment (6-mer frequency, TF over GST control); in the test with ELK3, 1.24 fold enrichment (6-mer frequency, TF over GST control).

With ACTTTC, the binding signal is 1.55 fold enrichment (6-mer frequency, TF over GST control) in the test with FLI1; 1.65 fold enrichment (6-mer frequency, TF over GST control) with ELK1; 1.59 fold enrichment (6-mer frequency, TF over GST control) in the test with GABPA; 1.46 fold enrichment (6-mer frequency, TF over GST control) with ERG; 1.63 fold enrichment (6-mer frequency, TF over GST control) with ELF1; 1.59 fold enrichment (6-mer frequency, TF over GST control) in the test with EHF. The binding signal with SPI1 was 1.66 fold enrichment (6-mer frequency, TF over GST control); with SPIB, 1.7 fold enrichment (6-mer frequency, TF over GST control); with ELK3 it was 1.62 fold enrichment (6-mer frequency, TF over GST control).

As to TTGTAT, the binding signal with FLI1 was 1.52 fold enrichment (6-mer frequency, TF over GST control); in the test with ELK1, 1.33 fold enrichment (6-mer frequency, TF over GST control); with GABPA it was 1.29 fold enrichment (6-mer frequency, TF over GST control); with ERG it was 1.31 fold enrichment (6-mer frequency, TF over GST control); with ELF1, 1.32 fold enrichment (6-mer frequency, TF over GST control); with EHF, 1.37 fold enrichment (6-mer frequency, TF over GST control). The binding signal is 1.11 fold enrichment (6-mer frequency, TF over GST control) with SPI1; 1.38 fold enrichment (6-mer frequency, TF over GST control) in the test with SPIB; 1.4 fold enrichment (6-mer frequency, TF over GST control) in the test with ELK3.

In the case of TCCTAG, the binding signal with FLI1 was 1.23 fold enrichment (6-mer frequency, TF over GST control); in the test with ELK1 it was 1.11 fold enrichment (6-mer frequency, TF over GST control); with GABPA, 1.24 fold enrichment (6-mer frequency, TF over GST control); with ERG it was 1.17 fold enrichment (6-mer frequency, TF over GST control); with ELF1, 1.31 fold enrichment (6-mer frequency, TF over GST control); in the test with EHF, 1.22 fold enrichment (6-mer frequency, TF over GST control). Moreover, the binding signal with SPI1 was 1.12 fold enrichment (6-mer frequency, TF over GST control); with SPIB, 1.41 fold enrichment (6-mer frequency, TF over GST control); with ELK3, 1.2 fold enrichment (6-mer frequency, TF over GST control).

In the case of TCTAGT, the binding signal with FLI1 was 1.05 fold enrichment (6-mer frequency, TF over GST control); with ELK1, 1.12 fold enrichment (6-mer frequency, TF over GST control); with GABPA, 1.17 fold enrichment (6-mer frequency, TF over GST control); in the test with ERG it was 1.1 fold enrichment (6-mer frequency, TF over GST control); with ELF1, 1.12 fold enrichment (6-mer frequency, TF over GST control); in the test with EHF, 1.08 fold enrichment (6-mer frequency, TF over GST control). Besides, the binding signal with SPI1 is 1.03 fold enrichment (6-mer frequency, TF over GST control); with SPIB it was 1.08 fold enrichment (6-mer frequency, TF over GST control); in the test with ELK3, 1.05 fold enrichment (6-mer frequency, TF over GST control).

As for ACAGCT, the binding signal with FLI1 was 1.15 fold enrichment (6-mer frequency, TF over GST control); in the test with ELK1, 1.14 fold enrichment (6-mer frequency, TF over GST control); with GABPA, 1.19 fold enrichment (6-mer frequency, TF over GST control); with ERG it was 1.17 fold enrichment (6-mer frequency, TF over GST control); with ELF1, 1.16 fold enrichment (6-mer frequency, TF over GST control); with EHF it was 1.16 fold enrichment (6-mer frequency, TF over GST control). In addition, the binding signal with SPI1 is 1.11 fold enrichment (6-mer frequency, TF over GST control); with SPIB, 1.2 fold enrichment (6-mer frequency, TF over GST control); with ELK3 it was 1.18 fold enrichment (6-mer frequency, TF over GST control).

Values taken from publication PMC7862700, “An all-to-all approach to the identification of sequence-specific readers for epigenetic DNA modifications on cytosine”.
